Assay in all cases: log2 fold change, soluble protein after heating vs DMSO (PISA); higher = thermal stabilisation; K562 cells, 10 uM, 30 min; active = over 0.2 and 3.5 SD of the protein, either way, in both replicates (recomputed)
Compound in one test: CN1CCc2c(c3ccccc3n2Cc2ccc(C(=O)NO)cc2)C1 [Tubastatin A]
In outline:
(§1)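 Quantification of soluble protein used TMTpro 16plex LC-MS/MS, with channel sums equalised. Samples were the supernatant after 21,000xg for 90 min of pooled aliquots from K562 cells (2×10^6 cells/mL) treated with 10 μM compound for 30 min, heated for 3 min over 48°C-58°C, and extracted in PBS with 0.5% NP-40 at 4°C. Values, from duplicates, describe thermal stability against control samples on a log2 fold-change scale.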

Compound in a further test: CNC(=O)c1ccc(Nc2ncc(C(F)(F)F)c(NCc3nccnc3N(C)S(C)(=O)=O)n2)cc1 [defactinib]
In short, it runs like this:
as §1

Compound in test [1]: COC(=O)[C@H](CCSC)NC(=O)C1=C(C=C(C=C1)NC[C@H](CS)N)C2=CC=CC=C2
In outline:
as §1

Compound in the next test: CN1CC[C@H](c2c(O)cc(O)c3c(=O)cc(-c4ccccc4Cl)oc23)[C@H](O)C1 [alvocidib]
In outline:
as §1

Compound in the next test: CN1CCN(c2nc(C3=C(c4c[nH]c5ccccc45)C(=O)NC3=O)c3ccccc3n2)CC1 [sotrastaurin]
In short, it runs like this: as §1

Compound in test [2]: CNC(=O)C1=CC=CC=C1NC2=NC(=NC=C2Cl)NC3=C(C=C(C=C3)N4CCOCC4)OC
In short, it runs like this:
as §1

Compound in the next test: CNCc1ccc(-c2[nH]c3cc(F)cc4c3c2CCNC4=O)cc1 [rucaparib]
In outline:
as §1

Compound in a further test: COC(=O)N[C@@H](C)CNc1nccc(-c2cn(C(C)C)nc2-c2cc(Cl)cc(NS(C)(=O)=O)c2F)n1 [encorafenib]
In short, it runs like this:
as §1

Compound in another test: CN1CCN(CCOc2cc(OC3CCOCC3)c3c(Nc4c(Cl)ccc5c4OCO5)ncnc3c2)CC1 [saracatinib]
In short, it runs like this: as §1

Compound in test [3]: CNc1nc(-c2ccc3c(N)n[nH]c3c2)cc(N2C[C@@H](C(=O)NC3CCCCC3)CC[C@H]2C)n1
In short, it runs like this:
as §1

Targets with a hit are over-represented here; the source holds about 7,900 in all. About 0.6% of all pairs of compound and target were hits. Values without a mark were called inactive.

Chain of UniProt Q14671 (Q14671 whole entry, looked up): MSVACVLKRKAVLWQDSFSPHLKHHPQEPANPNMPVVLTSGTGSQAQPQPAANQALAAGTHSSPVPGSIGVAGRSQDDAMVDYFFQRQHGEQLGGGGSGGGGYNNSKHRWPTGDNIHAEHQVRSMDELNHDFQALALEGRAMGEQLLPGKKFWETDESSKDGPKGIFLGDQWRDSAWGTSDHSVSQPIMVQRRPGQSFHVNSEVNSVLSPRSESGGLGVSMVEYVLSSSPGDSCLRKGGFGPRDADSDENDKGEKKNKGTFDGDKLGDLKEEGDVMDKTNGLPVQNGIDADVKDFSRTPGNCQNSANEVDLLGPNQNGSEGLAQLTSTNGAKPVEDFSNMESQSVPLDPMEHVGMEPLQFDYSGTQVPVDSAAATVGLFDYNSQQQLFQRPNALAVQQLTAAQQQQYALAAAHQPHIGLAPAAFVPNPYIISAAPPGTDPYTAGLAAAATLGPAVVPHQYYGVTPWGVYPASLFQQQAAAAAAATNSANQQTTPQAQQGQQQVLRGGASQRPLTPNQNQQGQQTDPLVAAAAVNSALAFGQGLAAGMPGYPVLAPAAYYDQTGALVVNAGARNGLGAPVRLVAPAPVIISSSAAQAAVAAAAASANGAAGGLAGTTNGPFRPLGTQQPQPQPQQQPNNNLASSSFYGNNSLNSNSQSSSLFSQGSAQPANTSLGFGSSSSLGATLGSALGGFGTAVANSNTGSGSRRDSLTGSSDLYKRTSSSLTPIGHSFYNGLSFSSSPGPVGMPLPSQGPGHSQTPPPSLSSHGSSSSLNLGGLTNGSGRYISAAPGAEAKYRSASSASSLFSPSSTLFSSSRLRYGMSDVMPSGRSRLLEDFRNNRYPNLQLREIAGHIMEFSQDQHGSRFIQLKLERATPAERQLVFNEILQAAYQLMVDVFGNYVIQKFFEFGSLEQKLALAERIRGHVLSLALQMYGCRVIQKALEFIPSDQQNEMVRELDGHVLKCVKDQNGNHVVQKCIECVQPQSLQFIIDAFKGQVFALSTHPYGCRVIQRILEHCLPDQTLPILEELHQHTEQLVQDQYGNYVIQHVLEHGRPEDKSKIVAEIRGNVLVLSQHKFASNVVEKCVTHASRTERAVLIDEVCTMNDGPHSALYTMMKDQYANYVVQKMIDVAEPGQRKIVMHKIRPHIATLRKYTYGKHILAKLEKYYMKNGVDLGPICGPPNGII
Chain of UniProt P14618 (P14618 whole entry, looked up): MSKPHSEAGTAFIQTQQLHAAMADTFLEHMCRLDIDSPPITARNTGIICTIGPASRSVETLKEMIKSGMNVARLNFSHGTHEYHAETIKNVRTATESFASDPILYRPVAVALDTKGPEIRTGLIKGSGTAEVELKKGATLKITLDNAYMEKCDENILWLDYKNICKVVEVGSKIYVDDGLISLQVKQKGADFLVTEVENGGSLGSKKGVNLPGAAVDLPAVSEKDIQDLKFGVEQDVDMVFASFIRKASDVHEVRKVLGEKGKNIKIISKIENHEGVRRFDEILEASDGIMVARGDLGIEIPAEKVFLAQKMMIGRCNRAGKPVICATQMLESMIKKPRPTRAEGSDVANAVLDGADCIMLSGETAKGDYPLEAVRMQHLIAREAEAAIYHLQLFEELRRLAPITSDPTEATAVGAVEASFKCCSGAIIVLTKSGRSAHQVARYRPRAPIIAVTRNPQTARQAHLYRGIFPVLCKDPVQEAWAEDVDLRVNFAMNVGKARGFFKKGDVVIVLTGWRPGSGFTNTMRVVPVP
Chain of UniProt P28065 (P28065 whole entry, looked up): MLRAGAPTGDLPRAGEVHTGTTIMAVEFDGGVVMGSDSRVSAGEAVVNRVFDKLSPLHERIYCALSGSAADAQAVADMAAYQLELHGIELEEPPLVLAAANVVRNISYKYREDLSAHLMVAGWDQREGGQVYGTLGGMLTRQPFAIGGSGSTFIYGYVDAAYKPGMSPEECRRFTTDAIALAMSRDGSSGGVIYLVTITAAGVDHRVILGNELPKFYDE
Chain of UniProt Q5THK1 (Q5THK1 whole entry, looked up): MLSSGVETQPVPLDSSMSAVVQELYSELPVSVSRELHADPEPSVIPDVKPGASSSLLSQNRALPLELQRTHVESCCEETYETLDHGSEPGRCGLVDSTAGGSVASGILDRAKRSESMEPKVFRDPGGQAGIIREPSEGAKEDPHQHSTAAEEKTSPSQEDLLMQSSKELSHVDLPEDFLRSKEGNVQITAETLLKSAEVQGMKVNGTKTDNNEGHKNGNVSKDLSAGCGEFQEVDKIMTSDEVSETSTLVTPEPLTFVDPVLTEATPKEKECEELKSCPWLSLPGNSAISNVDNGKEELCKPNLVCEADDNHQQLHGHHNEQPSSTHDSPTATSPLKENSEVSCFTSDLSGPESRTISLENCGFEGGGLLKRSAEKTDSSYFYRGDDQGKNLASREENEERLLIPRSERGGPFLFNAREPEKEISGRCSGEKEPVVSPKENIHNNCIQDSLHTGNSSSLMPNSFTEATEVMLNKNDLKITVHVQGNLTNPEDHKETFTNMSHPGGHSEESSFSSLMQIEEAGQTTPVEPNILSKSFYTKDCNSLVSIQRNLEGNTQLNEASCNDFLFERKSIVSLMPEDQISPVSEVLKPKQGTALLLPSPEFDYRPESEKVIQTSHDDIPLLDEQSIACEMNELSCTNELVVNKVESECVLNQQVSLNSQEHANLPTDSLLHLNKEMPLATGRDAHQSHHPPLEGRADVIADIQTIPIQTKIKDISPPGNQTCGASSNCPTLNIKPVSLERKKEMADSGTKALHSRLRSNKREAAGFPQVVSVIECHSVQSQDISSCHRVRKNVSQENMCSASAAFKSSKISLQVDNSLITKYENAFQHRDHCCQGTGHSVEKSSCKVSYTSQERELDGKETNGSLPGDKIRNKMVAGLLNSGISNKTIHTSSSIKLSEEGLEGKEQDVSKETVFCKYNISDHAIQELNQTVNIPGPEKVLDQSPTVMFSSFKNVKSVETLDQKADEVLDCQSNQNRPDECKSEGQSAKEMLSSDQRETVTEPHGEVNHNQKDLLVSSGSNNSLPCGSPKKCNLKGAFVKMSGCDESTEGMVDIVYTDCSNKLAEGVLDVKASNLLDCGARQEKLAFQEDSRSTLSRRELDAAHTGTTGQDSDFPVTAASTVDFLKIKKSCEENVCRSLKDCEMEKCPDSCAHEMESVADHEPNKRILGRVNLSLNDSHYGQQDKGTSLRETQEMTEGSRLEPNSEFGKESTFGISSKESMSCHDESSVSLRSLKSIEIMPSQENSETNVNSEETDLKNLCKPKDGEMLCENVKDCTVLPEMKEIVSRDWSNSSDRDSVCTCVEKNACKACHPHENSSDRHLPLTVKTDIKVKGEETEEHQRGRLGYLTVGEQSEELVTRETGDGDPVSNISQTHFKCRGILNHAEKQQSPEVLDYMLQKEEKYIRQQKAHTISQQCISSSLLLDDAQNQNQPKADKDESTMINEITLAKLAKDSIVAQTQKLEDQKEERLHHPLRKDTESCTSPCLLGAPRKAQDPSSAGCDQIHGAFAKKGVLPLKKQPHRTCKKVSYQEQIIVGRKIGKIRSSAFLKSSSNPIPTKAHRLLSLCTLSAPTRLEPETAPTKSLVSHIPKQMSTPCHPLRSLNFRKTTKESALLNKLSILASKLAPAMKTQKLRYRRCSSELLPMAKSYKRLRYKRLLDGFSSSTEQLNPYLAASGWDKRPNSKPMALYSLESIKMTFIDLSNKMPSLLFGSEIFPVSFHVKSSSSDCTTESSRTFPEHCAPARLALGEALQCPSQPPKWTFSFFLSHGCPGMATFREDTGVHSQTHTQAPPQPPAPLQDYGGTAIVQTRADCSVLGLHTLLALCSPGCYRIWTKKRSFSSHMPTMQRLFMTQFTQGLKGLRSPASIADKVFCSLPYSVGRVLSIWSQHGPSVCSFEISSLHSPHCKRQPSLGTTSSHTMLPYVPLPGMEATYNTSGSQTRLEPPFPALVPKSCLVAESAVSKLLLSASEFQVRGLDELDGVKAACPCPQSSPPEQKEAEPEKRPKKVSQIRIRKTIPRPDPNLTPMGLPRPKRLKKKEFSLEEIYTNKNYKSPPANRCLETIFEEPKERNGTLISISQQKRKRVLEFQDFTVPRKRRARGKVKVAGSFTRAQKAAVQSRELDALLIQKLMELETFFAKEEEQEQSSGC
Chain of UniProt Q14442 (Q14442 whole entry, looked up): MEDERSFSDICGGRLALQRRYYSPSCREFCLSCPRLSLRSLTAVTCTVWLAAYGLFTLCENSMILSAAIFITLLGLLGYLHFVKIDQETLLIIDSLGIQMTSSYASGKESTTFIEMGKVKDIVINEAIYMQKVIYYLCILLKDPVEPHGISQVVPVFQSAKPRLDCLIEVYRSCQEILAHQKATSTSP
Chain of UniProt Q9UHX1 (Q9UHX1 whole entry, looked up): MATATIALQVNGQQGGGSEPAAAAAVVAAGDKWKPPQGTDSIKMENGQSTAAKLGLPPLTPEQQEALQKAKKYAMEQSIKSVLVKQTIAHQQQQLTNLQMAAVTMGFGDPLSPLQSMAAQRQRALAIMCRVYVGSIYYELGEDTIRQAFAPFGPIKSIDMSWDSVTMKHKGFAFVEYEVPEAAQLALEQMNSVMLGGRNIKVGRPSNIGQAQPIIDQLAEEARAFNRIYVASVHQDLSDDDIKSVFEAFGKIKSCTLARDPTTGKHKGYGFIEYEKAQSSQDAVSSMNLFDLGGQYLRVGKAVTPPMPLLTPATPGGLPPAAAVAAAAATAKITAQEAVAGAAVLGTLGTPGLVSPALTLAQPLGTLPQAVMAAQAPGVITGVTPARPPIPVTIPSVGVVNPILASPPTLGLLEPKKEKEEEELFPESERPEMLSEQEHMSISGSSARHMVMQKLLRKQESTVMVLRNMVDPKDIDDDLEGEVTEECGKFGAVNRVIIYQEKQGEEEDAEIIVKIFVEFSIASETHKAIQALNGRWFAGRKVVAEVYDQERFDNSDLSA
Chain of UniProt O75365 (O75365 whole entry, looked up): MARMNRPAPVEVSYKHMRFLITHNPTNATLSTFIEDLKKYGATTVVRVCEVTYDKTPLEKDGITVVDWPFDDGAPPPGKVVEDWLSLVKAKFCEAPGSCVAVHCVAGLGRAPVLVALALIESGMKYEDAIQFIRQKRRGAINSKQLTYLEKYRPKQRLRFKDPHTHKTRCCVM

For the target PSMD8 (UniProt K7ERW6), the log2 fold change is 0.235 with Tubastatin A, 0.011 with defactinib and 0.066 in test [1].
For the target PRR14L (UniProt Q5THK1), the log2 fold change with alvocidib is 0.016; with Tubastatin A it was 0.053; with defactinib it was 0.286; in test [1] it was 0.125.
For the target PSMB9 (UniProt P28065), the log2 fold change with sotrastaurin is 0.074; with alvocidib it was 0.071; in test [2], 0.062; with defactinib it was -0.008; in the test with rucaparib, 0.296; with encorafenib it was -0.22. For the same target, in [1], the log2 fold change was 0.094.
As for PKM isoform 2 (UniProt P14618), the log2 fold change with saracatinib is 0.202; with sotrastaurin, -0.133; with Tubastatin A, -0.052; with defactinib it was -0.045; with rucaparib it was 0.125; in [3] it was -0.063. For the same target, the log2 fold change with encorafenib is -0.09; in test [1] it was -0.081.
With PSMD8 (UniProt K7EK21), in the test with alvocidib, the log2 fold change was 0.25.
PUF60 isoform 2 (UniProt Q9UHX1): the log2 fold change in the test with saracatinib is 0.107; with alvocidib, -0.306; in the test with Tubastatin A, 0.202; in the test with defactinib, -0.165; in [3], -0.403; in test [1] it was -0.089.
With PPP2R5C isoform 2 (UniProt Q13362), the figures for the log2 fold change (in [2]; in the test with rucaparib; with encorafenib) were -0.017, -0.063 and 0.003, respectively.
PIGH (UniProt Q14442): the log2 fold change with saracatinib is -0.099; with alvocidib, 0.022; with Tubastatin A, -0.274 (active); in test [2] it was 0.012; with defactinib, 0.005; in the test with rucaparib, 0.037. Further, the log2 fold change is 0.025 in test [3], -0.068 in the test with encorafenib and -0.001 in test [1].
For the target PUM1 (UniProt Q14671), the log2 fold change was -0.155 with saracatinib; -0.083 with alvocidib; 0 with Tubastatin A; -0.348 in [2]; -0.232 in test [3].
With PSMA3 (UniProt G3V4X5), the values for the log2 fold change (in the test with defactinib; in test [1]) were 0.061 and -0.208, respectively.
With PKN2 (UniProt Q16513), the log2 fold change in the test with saracatinib is -0.059; with alvocidib, -0.159; in the test with Tubastatin A, 0.025; in test [2], 0.037; in the test with defactinib, -0.099; with rucaparib, -0.039. Also, the log2 fold change in [3] was -0.037; with encorafenib it was 0.024; in [1], -0.05.
With PTK2B (UniProt Q14289), the log2 fold change with saracatinib was 0.163; with sotrastaurin, -0.104; with Tubastatin A, 0.078; in [2], 0.309; with defactinib, 0.36; in test [3] it was -0.034. Besides, in [1], the log2 fold change is -0.155.
As to PRKD3 (UniProt O94806), the log2 fold change was 0.023 with saracatinib; -0.31 with sotrastaurin; 0.066 with alvocidib; -0.335 in test [2]; -0.068 in the test with defactinib; 0.002 in test [3]. Further, in test [1], the log2 fold change was -0.058.
Consider PSMC1 (UniProt G3V4X1), for which the figures for the log2 fold change (with alvocidib; in test [2]) were 0.031 and -0.011, respectively.
PRKX (UniProt P51817): the log2 fold change in test [2] was -0.139.
The same measure, in the same setting: then PHRF1 (UniProt Q9P1Y6), with -0.022.
Take PAN2 (UniProt Q504Q3): the log2 fold change with saracatinib was 0.113; with defactinib it was 0.001; with rucaparib it was -0.656 (active); in [3], -0.048; with encorafenib, 0.073; in [1], -0.045.
Take PCF11 (UniProt O94913): the log2 fold change in the test with alvocidib is 0.027; with defactinib it was -0.059; with rucaparib, -0.995 (active); in the test with encorafenib, -0.06; in test [1], 0.095.
For the target PDE4DIP (UniProt E9PS60), the log2 fold change with alvocidib was 0.095; in test [2], -0.196; with defactinib, 0.095; in the test with rucaparib, 0.172; in the test with encorafenib, 0.125; in test [1], 0.032.
For PTP4A3 (UniProt O75365), the log2 fold change with defactinib is -1.14 (active); in test [1] it was -0.029.
With PDE4A (UniProt P27815), the log2 fold change in the test with alvocidib is -0.263; with Tubastatin A, 0.054; in [2], 0.017; with defactinib it was -0.145; in [1], -0.018.
PRKD2 (UniProt M0R346): in the test with sotrastaurin, the log2 fold change was -0.247.

For the origin of these results see the supplement of paper PMC10849652.
